Bioassay records (PubChem)
The list is not random: actives were taken first. Their share in the collection is about 19%.
ASM inhibitor – blocks human secretory acid sphingomyelinase. 340,000 compounds, 0.006% hits. placental ASM, HMU-PC fluorogenic substrate, 60 min. P17405. AID 504937. Potency, µM (highest dose often 57.5 µM), for the others: top-dose activity change, negative = inhibition, usual class: inhibitors; also: potency is read from the fitted curve at half-maximal effect
Target sequence (P17405 47-631 limits assumed): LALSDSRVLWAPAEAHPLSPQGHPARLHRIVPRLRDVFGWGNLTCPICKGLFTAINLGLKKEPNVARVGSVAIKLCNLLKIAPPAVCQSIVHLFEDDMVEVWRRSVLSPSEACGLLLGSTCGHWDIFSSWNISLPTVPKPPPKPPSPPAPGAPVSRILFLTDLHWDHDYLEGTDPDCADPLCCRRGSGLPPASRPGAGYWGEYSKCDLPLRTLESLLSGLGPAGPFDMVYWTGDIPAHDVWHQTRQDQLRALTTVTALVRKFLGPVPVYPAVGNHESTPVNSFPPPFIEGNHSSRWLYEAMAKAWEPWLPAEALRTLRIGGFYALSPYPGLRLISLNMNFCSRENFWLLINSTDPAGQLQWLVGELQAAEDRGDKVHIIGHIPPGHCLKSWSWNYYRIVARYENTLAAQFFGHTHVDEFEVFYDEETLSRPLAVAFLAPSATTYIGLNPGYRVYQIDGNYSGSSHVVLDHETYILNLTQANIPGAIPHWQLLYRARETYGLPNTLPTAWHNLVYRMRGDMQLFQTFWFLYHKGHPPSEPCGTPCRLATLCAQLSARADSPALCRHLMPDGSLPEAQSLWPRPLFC
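Human placenta-derived ASM enzyme was preincubated with compound for 10 minutes at room temperature, then given fluorogenic substrate HMU-PC0 (9 uM final) for 60 minutes at 37 °C; a pH 10 stop preceded fluorescence reading at Ex 386/Em 447 nm.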
DT40 TDP1 no CPT – qHTS for Inhibitors of human tyrosyl-DNA phosphodiesterase 1 (TDP1): qHTS in cells in absence of CPT. Potency, µM (top dose mostly 46.2 µM), inactives show at the highest dose activity change, negative = growth inhibition, actives largely listed as inhibitors. 420,000 compounds, 15% hits. DT40 Tdp1-/- hTDP1 cells, no CPT, ATP luminescence, 48 h. AID 686978, 2013; also: potency is read from the fitted curve at half-maximal effect; % is scaled to controls: 0 for no effect and ±100 for the full control effect; nearly all actives have a fitted effect of over 55% in size
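No-CPT arm: Tdp1-/-;hTDP1 DT40 cells (400/well) plus compounds, incubated ≥48 hr at 37 °C. Readout CellTiter-Glo luminescence.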
TGFb SMAD3 inh – inhibitors of TGF-b signaling; 410,000 compounds, 1.2% hits; Potency, µM (series often up to 46.1 µM), without a hit: top-dose activity, negative = inhibition, usual class: inhibitors; AID 588855; HepG2 CAGA-GFP TGF-b/SMAD3 reporter, GFP fluorescence, 18 h; TGF-beta stimulated, 500 pg/mL final; also: potency is read from the fitted curve at half-maximal effect; % is scaled to controls: 0 for no effect and ±100 for the full control effect; nearly all actives have a fitted effect of over 65% in size
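Inhibition of TGF-beta-driven CAGA-GFP reporter expression in HEPG2 cells is measured by cellular GFP fluorescence after 18 h stimulation with 500 pg/mL recombinant TGF-beta in 1% FBS medium at 37 degrees C.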
IL-1B inflam inh – inhibitors of inflammasome signaling (IL-1 beta secretion). activity change, % at 57.5 µM. AID 743279. 360,000 compounds, 4.7% hits. THP-1 LPS/ATP IL-1B secretion, AlphaLISA, 16 h; hits give low values; in the data active = activity change below about -50%; inconclusive = mostly about -30% to -49%; also: % is scaled to controls: 0 for no effect and ±100 for the full control effect
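THP-1 cells pretreated 1 hr with compounds (up to 57.5 uM final), then stimulated with LPS (250 ng/mL final) plus ATP (1.25 mM final); secreted IL-1B measured by AlphaLISA after 16 hr, decreased signal indicating inhibition.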
HepG2 viability – kills HepG2 cells in TGF-b inhibitor counter-screen; HepG2 CAGA-GFP viability, ATP luminescence, 18 h; 410,000 compounds, 0.76% hits; Potency, µM (doses to about 46.1 µM), inactives show top-dose activity change, negative = cytotoxicity, usual class: cytotoxic; also: potency is read from the fitted curve at half-maximal effect
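HepG2 CAGA-GFP cells (1000/well, DMEM with 1% FBS) received compound, then TGF-beta at 500 pg/mL final, and were incubated 18 hours at 37 degrees C. Viability was read by CellTiter-Glo luminescence. Media-only wells were set as complete cell-killing and DMSO as no toxicity.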
DT40 TDP1 CPT – growth inhibition of DT40 Tdp1-/-;hTDP1 cells with camptothecin (screen for TDP1 inhibitors). Potency, µM (top dose mostly 46.2 µM), without a hit: at the highest dose activity change, negative = growth inhibition, most hits filed as inhibitors. chicken DT40 Tdp1-/-;hTDP1 cells + 20 nM CPT, ATP luminescence, 48 h. 420,000 compounds, 12% hits. AID 686979; also: potency is read from the fitted curve at half-maximal effect; % is scaled to controls: 0 for no effect and ±100 for the full control effect; nearly all actives have a fitted effect of over 55% in size
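Cell growth measured by CellTiter-Glo luminescence after a minimum 48 h, 37 C compound exposure with 20 nM CPT in Tdp1-knockout DT40 cells stably expressing hTDP1, seeded 400/well; qHTS titration format.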
The depositor's hits bear a star; i = inactive; u = inconclusive; x = not tested or not shown; [ ] = another dose, or the depositor's remark. Unless noted, calls follow the shape of the dose curve; as a rule, active = well fitted curve in the direction sought with a large enough effect; inconclusive = small, poorly fitted or top-dose-only effect, or another doubt; inactive = no such curve, though single readings can be large; an effect the other way counts as inactive or inconclusive.

SMILES | ASM inhibitor | DT40 TDP1 no CPT | TGFb SMAD3 inh | IL-1B inflam inh | HepG2 viability | DT40 TDP1 CPT
Cc1cccc(C)c1NC(=O)Cn1cc(C=O)c2ccccc21 | -1.2% | 8.2µM* | -22.7% | 34.9 | -1.0% | 20.6µM*
COCCN1CC(=O)N2C(c3cccc(OC)c3)c3[nH]c4ccccc4c3C[C@H]2C1=O (stereo partly specified) | 0.4% | -28.0% | 1.8% | -6.4 | 6.8% | 13.8%
CC1Cc2ccccc2N1S(=O)(=O)c1cccc(C(=O)N2Cc3ccccc3CC2C(N)=O)c1 (stereo unspecified) | -3.1% | 8.2µM* | -12.4% | 18.1 | -11.9% | 16.4µM*
COc1ccc(CC(=O)Nc2c(C(=O)N3CCN(c4ccccc4)CC3)oc3ccccc23)cc1OC | -0.1% | u | -4.1% | -25.8 | -0.8% | u
COc1ccc(CC(N)c2csc(NC(=O)c3ccc(F)cc3)n2)cc1 (stereo unspecified) | x | 23.1µM* | u | -54.1* | -28.9% | u
CCN(C(=O)CN1C(=O)c2ccccc2Sc2ccc(C(=O)OC)cc21)c1cccc(C)c1 | x | 23.1µM* | x | x | -2.7% | u
Cc1ccc(C(=O)NC(=S)NNS(=O)(=O)c2ccccc2)cc1 | -4.1% | -16.6% | 8.6% | -7.3 | -2.7% | -0.1%
CCCN(CCC)C(=O)Cn1c(SCc2cccc(F)c2)nc2cccnc21 | x | u | -38.2% | x | -32.1% | u
CCN(CC)c1ccc(NC(=O)CN2C(=O)c3cccnc3Oc3ccccc32)c(C)c1 | x | 16.4µM* | -4.4% | x | -27.4% | 16.4µM*
CC[C@]12c3[nH]c4cc(-c5ccco5)ccc4c3CCN1C(=O)[C@@H](CC(=O)NCCCn1ccnc1)C[C@@H]2C(=O)N1CCN(C(=O)C2CC2)CC1 | 16.9% | 1.2% | 4.1% | 0.3 | -13.4% | 3.1%
CCCn1c(SCC(=O)c2cc(C)n(-c3ccc4c(c3)OCO4)c2C)n[nH]c1=O | 1.4% | 6.51µM* | -20.0% | 8.6 | -5.1% | 23.1µM*
Cc1ccn2c(=O)c(C(=O)NCCc3ccccc3)c(O)nc2c1 | x | 23.1µM* | -1.2% | x | -6.2% | u
CC(=O)Nc1ccc(CNc2nc(NCc3cccs3)nc3ccsc23)cc1 | x | -25.8% | -16.9% | 33.3 | 0.9% | -9.1%
OC(CNCC1COc2ccccc2O1)COc1ccccc1F (stereo unspecified) | 4.4%[11.5 µM] | -16.8% | 0.4% | 18.2 | -8.8% | -0.4%
COc1ccc(Cn2nnnc2C(c2cc3ccc(OC)cc3[nH]c2=O)N2CCC(C)CC2)cc1 (stereo unspecified) | 28.8% | u | u | 0.0 | 5.0% | u
Cc1cccn2c(=O)c3cc(C(=O)NCC4CCCO4)c(=N)n(CCc4ccccc4)c3nc12 (stereo unspecified) | 395.3% | -83.1% | 7.7% | 34.7 | -3.7% | 16.4µM*
C=CCC1CCCC(=O)N2CCCC12 (stereo unspecified) | -0.3% | -8.5% | -1.3% | 21.4 | 0.5% | -15.2%
COc1cc2c(c(OC)c1OC)-c1ccc(SC)c(=O)cc1C(NC(=O)C(F)(F)F)CC2 (stereo unspecified) | -8.4% | 0.0184µM* | 0.0% | 44.8 | 2.8% | 0.092µM*
COc1ccc(/C=N/Nc2nc(C)cc(-c3ccccc3)n2)c(OC)c1 | 11.2% | 20.6µM* | -4.8% | 23.4 | -18.2% | 13.2%
O=C1NNC(c2ccccc2)=N/C1=C\c1ccco1 | 0.0% | u | -3.3% | -5.6 | -16.1% | -26.8%
OC[C@@H]1CN(Cc2ccccc2)C[C@H](n2cnc3c(N4CCN(c5ccccc5)CC4)ncnc32)O1 | x | u | -7.1% | -5.6 | -8.3% | u
CCc1ccc2c(c1)[C@H]1OCC[C@H]1[C@@H](c1cccs1)N2 | -5.2% | 7.31µM* | -27.6% | 23.5 | -2.4% | 13µM*
COc1ccc(NC(=O)C2(C)CCN2Cc2ccccc2Cl)cc1OC (stereo unspecified) | x | 8.2µM* | -5.1% | u | -25.4% | 9.2µM*
Cc1cc(C)c(C(N)=O)c(SCC(=O)c2cc(C)n(-c3cc(C)on3)c2C)n1 | 0.2% | 0.517µM* | -19.3% | 22.6 | -1.7% | 1.16µM*
COc1ccc(C=C2CCc3ccccc3C2=O)cc1 | x | u | u | 1.3 | -88.0% | u
SMILES | ASM inhibitor | DT40 TDP1 no CPT | TGFb SMAD3 inh | IL-1B inflam inh | HepG2 viability | DT40 TDP1 CPT
COc1ccc(C2CC(c3ccc(OC)cc3)n3nc(NS(C)(=O)=O)nc3N2)cc1 (stereo unspecified) | 4.8% | 26.4% | -3.2% | 9.4 | 6.3% | 1.3%
CCc1ccccc1NC(=O)Nc1ccc2c(c1)N(CC)C(=O)c1ccccc1S2 | x | 14.6µM* | 11.2µM* | x | -33.7% | 8.2µM*
CC(=O)N1CCOc2ccc(S(=O)(=O)NCc3ccc(F)cc3)cc21 | -0.5% | 18.5% | 6.2% | 39.7 | 2.5% | -4.2%
COc1ccc(C2(C)NC(=O)N(CC(=O)c3cc(C)n(C4CC4)c3C)C2=O)cc1OC (stereo unspecified) | 4.6% | 13µM* | -22.2% | 6.7 | 10.5% | 18.4µM*
CN(Cc1ccccc1O)CC1CCCN(CCc2ccc(Cl)cc2)C1 (stereo unspecified) | -2.9% | u | -8.5% | -14.2 | -38.6% | u
CCC1(CC)NC(=O)N(CC(=O)N2CCN(S(=O)(=O)c3cccc(F)c3)CC2)C1=O | 5.6% | 3.5% | -12.1% | 12.6 | -17.0% | 1.9%
O=C1c2cccc3c(N4CCCCC4)ccc(c23)C(=O)N1c1ccccc1O | u | 20.6µM* | 72.2% | -24.9 | -40.3% | 13µM*
CCOC(=O)c1c(C)[nH]c(C(=O)OCC(=O)Nc2cc(C)nn2-c2ccccc2)c1C | 0.2% | 18.4µM* | -27.4% | -10.6 | -13.3% | u
CNC(=O)c1cc(S(=O)(=O)N2CC(C)OC(C)C2)ccc1N1CCCCC1 (stereo unspecified) | 0.2% | -19.0% | 4.9% | i | 2.3% | -3.8%
COCCN=c1scc(-c2ccco2)n1/N=C/c1ccc(O)c(O)c1O | -6.8% | u | 10.5% | 33.5 | 4.2% | u
CC1=C(C#N)c2nc(N)c(C#N)c(C)c2/C1=C\c1ccc(-c2ccccc2C(=O)O)o1 | -17.7% | -5.7% | -1.9% | -87.5* | 7.0% | -6.3%
CCc1ccc(/C=C2\SC(=S)N(CCCC(=O)N3CCN(C)CC3)C2=O)cc1 | x | u | u | -55.3* | -33.4% | u
